Measurements published in the supplement of paper PMC8728848.
The entries come from a sample that favours the strongest signals as a whole.

Experiments:
Assay in all cases: glycan array binding signal (z-score within array); higher = stronger binding
Conditions in all cases: glycan notation: IUPAC condensed, linker removed
[1] = target: Fuc(a1-2)Gal(b1-3)GalNAc(b1-4)[Neu5Ac(a2-3)]Gal(b1-4)Glc
In short: (§1)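 Glycan array data were curated from 3228 arrays in the Consortium for Functional Glycomics database and kept only where the protein sequence was available. Glycan names were converted to IUPAC-condensed notation, and columns mapping to the same glycan were averaged. The binding signal is a within-array Z-score, averaged across arrays of the same protein sequence at different concentrations or buffers and across linkers. Negative Z-scores can be read as non-binding.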

Fuc(a1-2)Gal(b1-3)GlcNAc = target: Fuc(a1-2)Gal(b1-3)GlcNAc
In short: as §1

[2] = target: Fuc(a1-2)Gal(b1-3)GlcNAc(b1-2)Man(a1-3)[Fuc(a1-2)Gal(b1-3)GlcNAc(b1-2)Man(a1-6)]Man(b1-4)GlcNAc(b1-4)GlcNAc
In short: as §1

[3] = target: Fuc(a1-2)Gal(b1-4)GlcNAc(b1-3)Gal(b1-4)GlcNAc
In short: as §1

[4] = target: Fuc(a1-2)Gal(b1-4)GlcNAc(b1-3)Gal(b1-4)GlcNAc(b1-2)Man(a1-3)[Fuc(a1-2)Gal(b1-4)GlcNAc(b1-3)Gal(b1-4)GlcNAc(b1-2)Man(a1-6)]Man(b1-4)GlcNAc(b1-4)GlcNAc
In short: as §1

[5] = target: Fuc(a1-2)Gal(b1-4)[Fuc(a1-3)]GlcNAc(b1-3)GalNAc
In short: as §1

[6] = target: Fuc(a1-2)Gal6S(b1-4)Glc6S
In short: as §1

[7] = target: Fuc(a1-2)[Gal(a1-3)]Gal(b1-4)GlcNAc(b1-2)Man(a1-3)[Fuc(a1-2)[Gal(a1-3)]Gal(b1-4)GlcNAc(b1-2)Man(a1-6)]Man(b1-4)GlcNAc(b1-4)GlcNAc
In short: as §1

[8] = target: Fuc(a1-2)[Gal(a1-4)]Gal(b1-4)GlcNAc
In short: as §1

[9] = target: Gal(a1-3)Gal(b1-3)[Fuc(a1-4)]GlcNAc(b1-2)Man(a1-3)[Gal(a1-3)Gal(b1-3)[Fuc(a1-4)]GlcNAc(b1-2)Man(a1-6)]Man(b1-4)GlcNAc(b1-4)GlcNAc
In short: as §1

Gal(a1-3)Gal(b1-4)Glc = target: Gal(a1-3)Gal(b1-4)Glc
In short: as §1

[10] = target: Gal(a1-3)Gal(b1-4)[Fuc(a1-3)]GlcNAc
In short: as §1

Gal(a1-3)GalNAc = target: Gal(a1-3)GalNAc
In short: as §1

[11] = target: Gal(a1-4)Gal(b1-3)GlcNAc(b1-2)Man(a1-3)[Gal(a1-4)Gal(b1-3)GlcNAc(b1-2)Man(a1-6)]Man(b1-4)GlcNAc(b1-4)GlcNAc
In short: as §1

[12] = target: Gal(a1-4)Gal(b1-4)GlcNAc(b1-2)Man(a1-3)[Gal(a1-4)Gal(b1-4)GlcNAc(b1-2)Man(a1-6)]Man(b1-4)GlcNAc(b1-4)GlcNAc
In short: as §1

[13] = target: Gal(a1-4)Gal(b1-4)GlcNAc(b1-3)Gal(b1-4)Glc
In short: as §1

Gal(b1-3)GlcNAc = target: Gal(b1-3)GlcNAc
In short: as §1

[14] = target: Gal(b1-3)GlcNAc(b1-3)Gal(b1-4)GlcNAc(b1-3)Gal(b1-4)GlcNAc(b1-2)[Gal(b1-3)GlcNAc(b1-3)Gal(b1-4)GlcNAc(b1-3)Gal(b1-4)GlcNAc(b1-6)]Man(a1-6)[Gal(b1-3)GlcNAc(b1-3)Gal(b1-4)GlcNAc(b1-3)Gal(b1-4)GlcNAc(b1-2)Man(a1-3)]Man(b1-4)GlcNAc(b1-4)[Fuc(a1-6)]GlcNAc
In short: as §1

[15] = target: Gal(b1-3)GlcNAc(b1-3)GalNAc
In short: as §1

[16] = target: Gal(b1-3)[Fuc(a1-4)]GlcNAc(b1-6)GalNAc
In short: as §1

[17] = target: Gal(b1-4)GlcNAc(b1-3)Gal(b1-4)GlcNAc(b1-3)Gal(b1-4)GlcNAc(b1-2)[Gal(b1-4)GlcNAc(b1-3)Gal(b1-4)GlcNAc(b1-3)Gal(b1-4)GlcNAc(b1-6)]Man(a1-6)[Gal(b1-4)GlcNAc(b1-3)Gal(b1-4)GlcNAc(b1-3)Gal(b1-4)GlcNAc(b1-2)Man(a1-3)]Man(b1-4)GlcNAc(b1-4)[Fuc(a1-6)]GlcNAc
In short: as §1

[18] = target: Gal(b1-4)GlcNAc(b1-3)Gal(b1-4)GlcNAc(b1-3)Gal(b1-4)GlcNAc(b1-3)Gal(b1-4)GlcNAc(b1-2)[Gal(b1-4)GlcNAc(b1-3)Gal(b1-4)GlcNAc(b1-3)Gal(b1-4)GlcNAc(b1-3)Gal(b1-4)GlcNAc(b1-6)]Man(a1-6)[Gal(b1-4)GlcNAc(b1-3)Gal(b1-4)GlcNAc(b1-3)Gal(b1-4)GlcNAc(b1-3)Gal(b1-4)GlcNAc(b1-2)Man(a1-3)]Man(b1-4)GlcNAc(b1-4)[Fuc(a1-6)]GlcNAc
In short: as §1

[19] = target: Gal(b1-4)GlcNAc(b1-3)Gal(b1-4)GlcNAc(b1-3)Gal(b1-4)GlcNAc(b1-3)Gal(b1-4)GlcNAc(b1-3)Gal(b1-4)GlcNAc(b1-2)Man(a1-3)[Gal(b1-4)GlcNAc(b1-3)Gal(b1-4)GlcNAc(b1-3)Gal(b1-4)GlcNAc(b1-3)Gal(b1-4)GlcNAc(b1-3)Gal(b1-4)GlcNAc(b1-2)Man(a1-6)]Man(b1-4)GlcNAc(b1-4)[Fuc(a1-6)]GlcNAc
In short: as §1

[20] = target: Gal(b1-4)GlcNAc(b1-6)GalNAc
In short: as §1

[21] = target: Gal3S(b1-4)[Fuc(a1-3)]GlcNAc
In short: as §1

[22] = target: Gal3S(b1-4)[Fuc(a1-3)]GlcNAc6S
In short: as §1

[23] = target: GalNAc(b1-4)GlcNAc(b1-2)Man(a1-3)[GalNAc(b1-4)GlcNAc(b1-2)Man(a1-6)]Man(b1-4)GlcNAc(b1-4)GlcNAc
In short: as §1

[24] = target: GalNAc(b1-4)GlcNAc(b1-3)GalNAc(b1-4)GlcNAc
In short: as §1

[25] = target: GlcNAc(a1-4)Gal(b1-4)GlcNAc
In short: as §1

[26] = target: GlcNAc(b1-2)[GlcNAc(b1-4)]Man(a1-3)[GlcNAc(b1-2)Man(a1-6)]Man(b1-4)GlcNAc(b1-4)GlcNAc
In short: as §1

B1: PX9961U-pdi-543-24-543 (Parabacteroides distasonis) (protein)
chain: EEPVGEFLPGQVESEENIEGIVTGAYAVLDGYYASDAINSGCSNWQFGDVVSDDAYKGGGGTGDQNQIHLMEIFNANPTGIDFEARWAALYEGIKRCNQAIRLLNGSEVKNKEQRLAEMRFLRGHYYFNLKIIYNQIPWIDETLVDPNEYNKKSNIEFSSDQLWEKILEEFSAAYKVLPESQADYGRPTKMAARAYMAKVYLYQSKWKECLEACDEVIQSGKYELFPDFRNVFLPENDNCSEIIFAIQLSINDGSPNNENGSYGDRLLPPGGPYPVYGFLRPTQNLVNAYKTDVKGLPYNDGKDVSENDYVDVRLDHTLARPNIPFMDVQLYDWTPREASVYGPYSPKKRLVSLNSTYYSPIWPYVNALNFYVIRYADLLLWRAEAAIETGDLETGRKYINMIRERAKNTQHVKTMDQSQDAANYKVGVYDEPFKSKNEAVQALRMERRLEMAHEGIRFFDLVRWGVADEVINAYIAKEKVFRSHLQNAHFVKGKHEYFPIPQSMIDICGTEVMKQNPGY
**Q.** Which results are given for B1?
**A.** glycan array binding signal (z-score) [1]: -0.337; glycan array binding signal (z-score) (Fuc(a1-2)Gal(b1-3)GlcNAc): -0.324; glycan array binding signal (z-score) [2]: 7.29; glycan array binding signal (z-score) [3]: -0.463; glycan array binding signal (z-score) [4]: -0.241; glycan array binding signal (z-score) [5]: 3.47; glycan array binding signal (z-score) [6]: -0.226; glycan array binding signal (z-score) [7]: 8.53; glycan array binding signal (z-score) [8]: -0.379; glycan array binding signal (z-score) [9]: 4.38; glycan array binding signal (z-score) (Gal(a1-3)Gal(b1-4)Glc): -0.175; glycan array binding signal (z-score) [10]: 0.287; glycan array binding signal (z-score) (Gal(a1-3)GalNAc): -0.348; glycan array binding signal (z-score) [11]: -0.428; glycan array binding signal (z-score) [12]: 2.13; glycan array binding signal (z-score) [13]: -0.389; glycan array binding signal (z-score) (Gal(b1-3)GlcNAc): -0.43; glycan array binding signal (z-score) [14]: 4.42; glycan array binding signal (z-score) [15]: -0.385; glycan array binding signal (z-score) [16]: 3.44; glycan array binding signal (z-score) [17]: 6.31; glycan array binding signal (z-score) [18]: 3.38; glycan array binding signal (z-score) [19]: 7.11; glycan array binding signal (z-score) [20]: -0.178; glycan array binding signal (z-score) [21]: -0.303; glycan array binding signal (z-score) [22]: -0.27; glycan array binding signal (z-score) [23]: -0.253; glycan array binding signal (z-score) [24]: 0.352; glycan array binding signal (z-score) [25]: -0.445; glycan array binding signal (z-score) [26]: -0.415
